Common to all, as to experiment: NCI-60 one-dose screen, 48 h (100 = growth as untreated, 0 = no growth, -100 = all killed)
Holding throughout (details): 10 µM unless noted

Test [1] relates to SR leukemia.
For test [2], the system named is RPMI-8226 leukemia.
In test [3] the test system is OVCAR-8 ovarian.
Test [4] concerns OVCAR-5 ovarian.
Test [5] relates to OVCAR-4 ovarian.
Test [6] has as its system SK-OV-3 ovarian.
The subject of test [7] is IGROV1 ovarian.
Test [8] concerns OVCAR-3 ovarian.
For test [9], the system named is HS 578T breast.
Test [10] has as its system NCI/ADR-RES ovarian.
The test system of test [11] is T-47D breast.
For test [12], the system named is BT-549 breast.
Test [13] relates to MDA-MB-435 melanoma.
Test [14] deals with SW-620 colon.
Test [15] concerns MCF7 breast.
The subject of test [16] is HCT-116 colon.
Test [17] concerns HCC-2998 colon.
Test [18] has as its system KM12 colon.
The subject of test [19] is MDA-MB-468 breast.

SMILES strings stand for the structures. About 83,000 compounds went through this panel and 20% of them were active in at least one assay; those are over-represented in the sample as a whole.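 For each line, cells grew in 96-well plates with the test compound present at a single concentration for 48 hours.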 Values without a mark were called inactive. The source made the active and inactive calls. The calls were made as follows: active = growth percent below 10; inactive = the rest.

With `COc1ccc(C2=Nc3c(N)nc(N)nc3NC(c3ccc(Oc4nc(Nc5ccc(F)cc5)nc(N(C)C)n4)c(OC)c3)C2)cc1` (stereo not drawn), the growth in [1] was -29.4% (active); in [2] it was 36.2%; in test [3], 81.7%; in test [4], 108%; in [5] it was 48.4%; in test [6], 93.2%. The growth in test [7] is 63.5%; in test [8], 82.5%; in [9] it was 37.6%; in test [10] it was 62.7%; in test [11], 70.3%; in test [12], 66.2%. Also, the growth was 81.9% in test [13]; 76.6% in test [14]; 38.8% in test [15]; 44.2% in test [16]; 80.1% in [17]; 74.9% in [18]. Besides, the growth in test [19] was 8.9% (active).

As to `FC(F)(F)c1cc2c(Cl)ncnc2n1CCC1CCOCC1`, the growth was -64.3% (active) in [1]; 72.2% in [2]; 18.1% in test [3]; 102% in [4]; -16.5% (active) in test [5]; 50.6% in [6]. The growth was -90.6% (active) in test [7]; -75.4% (active) in test [8]; -42.5% (active) in [9]; 69% in [10]; 66.6% in test [11]; -41.1% (active) in [12]. For the same compound, the growth is -29.6% (active) in test [13]; 35% in test [14]; 34.7% in test [15]; -53.5% (active) in test [16]; -90.6% (active) in test [17]; 64.3% in test [18]. The growth in test [19] was -82.9% (active).

Turning to `c1ccc(CSc2nnc(-c3ccc4nc(-c5ccccc5)[nH]c4c3)o2)cc1`, the growth in test [1] is 63.6%; in test [2] it was 36.7%; in [3], -23.2% (active); in test [4] it was 75.3%; in test [5], -43.7% (active); in test [6], 87%. Moreover, the growth is 63.6% in [7]; 27.4% in test [8]; -1.88% (active) in [9]; -40.3% (active) in test [10]; 15.4% in [11]; 35.4% in [12]. For the same compound, the growth in [13] was 9.59% (active); in test [14] it was 10%; in test [15] it was 1.53% (active); in test [16], 2.99% (active); in [17], 62%; in test [18], 55%. Also, in [19], the growth was 2.91% (active).

As to `Cn1cc(-c2cc(N)n3nc(-c4c[nH]c5ccccc45)cc3n2)c2cc(Br)ccc21`, the growth was 13.6% in test [1]; -9.12% (active) in [2]; -63.7% (active) in test [3]; -57.1% (active) in test [4]; -40.6% (active) in [5]; -60% (active) in test [6]. Besides, the growth in test [7] was -70.6% (active); in [8], -48% (active); in test [9], -29.9% (active); in [10], -18.4% (active); in test [11], -82.7% (active); in test [12], -58% (active). Moreover, the growth in test [13] is -79% (active); in test [14] it was -84.3% (active); in test [15], -73.9% (active); in test [16], -77.7% (active); in test [17] it was -77% (active); in [18], -79.3% (active). For the same compound, the growth in [19] was -80.8% (active).

`O=C(Nc1ccc(-c2ccc3c(c2)NC(=O)/C3=C\c2ccc[nH]2)cc1)Nc1ccc(Cl)c(C(F)(F)F)c1`: the growth in test [1] was 6.31% (active); in test [2], 30.3%; in test [3], 50.5%; in [4], 51.2%; in test [5], 28.9%; in test [6], 68.3%. Further, the growth in test [7] was 61.7%; in test [8], 29.1%; in [9], 39%; in [10], 51.7%; in test [11] it was 16.5%; in test [12], 5.89% (active). Moreover, the growth in [13] is 3.54% (active); in [14], 27.6%; in test [15], 3.21% (active); in test [16] it was 2.62% (active); in test [17], 48.4%; in test [18] it was 22.3%. The growth in test [19] was -18.4% (active).

As for `Nc1nn2c(-c3cc4cc(Br)ccc4oc3=O)ccnc2c1N=Nc1ccc(Br)cc1`, the growth in test [1] is 29.7%; in test [2], 86.3%; in test [3], 14.5%; in [4] it was 11.8%; in test [5] it was 12.8%; in test [6], 22.4%. Also, the growth is -16.1% (active) in [7]; 5.27% (active) in [8]; 28.3% in test [9]; 14.1% in test [10]; 29.2% in test [11]; 40.7% in test [12]. Further, the growth in test [13] was 69.5%; in test [14] it was 43.2%; in [15] it was 39.5%; in [16], 16.2%; in test [17], 39.2%; in test [18], 51.7%. The growth in [19] was 39%.

`O=C1/C(=C/c2cnc(-c3ccccc3)s2)SC(=S)N1Cc1ccc2c(c1)OCO2`: the growth in test [1] is 67.5%; in test [2], 110%; in test [3] it was 67.6%; in [4], 99.4%; in test [5], 77.5%; in test [6], 35.6%. Further, the growth in [7] is 64.2%; in test [8], 97.6%; in test [9] it was 31.5%; in test [10], 77.2%; in [11] it was 47.4%; in test [12], 69.2%. The growth in test [13] is 94.5%; in [14], 102%; in [15] it was 59.3%; in [16], 69.4%; in [17], 102%; in [18], 99.7%. Further, the growth in [19] is 43.2%.

The record behind these values is PubChem BioAssay (NCI).
